Source: PubChem BioAssay AID1159580 (chemical genetic matrix, 2015)
Screen size: about 5,500 compounds; about 2,000 (36%) were called active. Inconclusive results (about 18%) are left out. Cut-off read from the data, not from the text of the source: active = normalized growth mostly below about 0.91 (no sharp cut-off); inconclusive = no clear call, values can overlap the other calls; inactive = mostly above about 0.92. This is one part of the list.

Assay: chemical genetic growth profiling, strain panel (AID 1159580);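 note: tested at 20 µM; growth read once vehicle control cultures reached saturation at 30 °C; 1 = growth at the plate median or of vehicle wells; lower values mean less growth of the strain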
Conditions: S. cerevisiae deletion strains, growth OD
[1] = locus YHR030C, strain SLT2, stronger effect = lower value
[2] = locus YHR079C, strain IRE1, stronger effect = lower value
[3] = locus YJL095W, strain BCK1, stronger effect = lower value
[4] = locus YJR066W, strain TOR1, stronger effect = lower value
[5] = locus YLR113W, strain HOG1, stronger effect = lower value
[6] = locus YNL183C, strain NPR1, stronger effect = lower value
[7] = locus YOR231W, strain MKK1, stronger effect = lower value
[8] = locus YPL256C, strain CLN2, stronger effect = lower value

Measured: normalized growth

COC(=O)N/N=C\c1c[n+]([O-])c2ccccc2[n+]1[O-]
active: locus YMR058W, strain fet3, stronger effect = lower value 0.883
inactive: locus YAL021C, strain ccr4, stronger effect = lower value 0.985 | locus YAL026C, strain drs2, stronger effect = lower value 0.999 | locus YAL030W, strain snc1, stronger effect = lower value 0.982 | locus YBL061C, strain skt5, stronger effect = lower value 0.975 | locus YBR009C, strain hhf1, stronger effect = lower value 0.99 | locus YBR023C, strain chs3, stronger effect = lower value 0.987 | locus YBR171W, strain sec66, stronger effect = lower value 0.981 | locus YBR231C, strain swc5, stronger effect = lower value 0.974 | locus YBR279W, strain paf1, stronger effect = lower value 0.987 | locus YCL011C, strain gbp2, stronger effect = lower value 0.992 | locus YCL016C, strain dcc1, stronger effect = lower value 0.993 | locus YCL069W, strain vba3, stronger effect = lower value 0.992 | locus YCR088W, strain abp1, stronger effect = lower value 0.986 | locus YDL005C, strain med2, stronger effect = lower value 0.98 | locus YDL040C, strain nat1, stronger effect = lower value 0.989 | locus YDR001C, strain nth1, stronger effect = lower value 0.998 | locus YDR069C, strain doa4, stronger effect = lower value 0.978 | locus YDR137W, strain rgp1, stronger effect = lower value 1.01 | locus YDR159W, strain sac3, stronger effect = lower value 1.02 | locus YDR195W, strain ref2 0.985 | locus YDR297W, strain sur2, stronger effect = lower value 0.983 | locus YDR334W, strain swr1, stronger effect = lower value 1 | locus YDR335W, strain msn5, stronger effect = lower value 0.983 | locus YDR392W, strain spt3, stronger effect = lower value 0.986 | locus YEL003W, strain gim4, stronger effect = lower value 0.975 | locus YEL037C, strain rad23, stronger effect = lower value 0.998 | locus YEL061C, strain CIN8 (second series), stronger effect = lower value 1 | locus YER015W, strain faa2, stronger effect = lower value 0.972 | locus YER016W, strain bim1, stronger effect = lower value 0.998 | locus YER111C, strain swi4, stronger effect = lower value 0.984 | locus YER155C, strain BEM2 (second series), stronger effect = lower value 0.982 | locus YFR010W, strain ubp6, stronger effect = lower value 0.981 | locus YGL167C, strain pmr1, stronger effect = lower value 0.978 | locus YGL173C, strain kem1, stronger effect = lower value 0.981 | locus YGL227W, strain vid30, stronger effect = lower value 0.987 | locus YGL240W, strain doc1, stronger effect = lower value 0.974 | locus YGL253W, strain hxk2, stronger effect = lower value 0.988 | locus YHR013C, strain ard1, stronger effect = lower value 1.06 | locus YHR027C, strain rpn1, stronger effect = lower value 0.995 | [1] 1.07 | [2] 1.04 | locus YHR142W, strain chs7, stronger effect = lower value 0.988 | locus YJL092W, strain hpr5, stronger effect = lower value 0.994 | locus YJL095W, strain BCK1 (second series), stronger effect = lower value 0.973 | [3] 1.05 | locus YJL115W, strain asf1, stronger effect = lower value 0.987 | locus YJL129C, strain trk1, stronger effect = lower value 1.03 | locus YJL154C, strain vps35, stronger effect = lower value 0.997 | locus YJL164C, strain tpk1, stronger effect = lower value 0.976 | locus YJL166W, strain qcr8, stronger effect = lower value 0.98 | [4] 0.905 | locus YKL160W, strain elf1, stronger effect = lower value 0.973 | locus YKR026C, strain gcn3, stronger effect = lower value 0.991 | locus YKR091W, strain srl3, stronger effect = lower value 0.988 | locus YLL001W, strain dnm1, stronger effect = lower value 0.991 | locus YLL026W, stronger effect = lower value 0.98 | locus YLL041C, strain sdh2, stronger effect = lower value 0.993 | locus YLR027C, strain aat2, stronger effect = lower value 0.986 | [5] 1.06 | locus YLR221C, strain rsa3, stronger effect = lower value 0.979 | locus YLR258W, strain gsy2, stronger effect = lower value 0.985 | locus YLR262C, strain YPT6 (second series), stronger effect = lower value 1 | locus YLR320W, strain mms22, stronger effect = lower value 0.976 | locus YLR342W, strain FKS1, stronger effect = lower value 0.997 | locus YLR357W, strain rsc2, stronger effect = lower value 0.981 | locus YLR370C, strain arc18, stronger effect = lower value 0.988 | locus YLR384C, strain iki3, stronger effect = lower value 0.986 | locus YML120C, strain ndi1, stronger effect = lower value 0.975 | locus YMR125W, strain sto1, stronger effect = lower value 1.02 | locus YMR129W, stronger effect = lower value 0.984 | locus YMR205C, strain PFK2, stronger effect = lower value 0.988 | locus YMR231W, strain pep5, stronger effect = lower value 0.969 | locus YNL071W, strain lat1, stronger effect = lower value 0.995 | [6] 0.981 | locus YNL209W, strain ssb2, stronger effect = lower value 0.987 | locus YNL248C, strain rpa49, stronger effect = lower value 1 | locus YNL322C, strain KRE1 (second series), stronger effect = lower value 0.993 | locus YNR049C, strain mso1, stronger effect = lower value 0.983 | locus YOR001W, strain rrp6, stronger effect = lower value 0.989 | locus YOR070C, strain gyp1, stronger effect = lower value 0.979 | locus YOR080W, strain dia2, stronger effect = lower value 0.985 | locus YOR083W, strain WHI5, stronger effect = lower value 0.983 | locus YOR106W, strain vam3, stronger effect = lower value 0.943 | [7] 1.05 | locus YOR265W, strain rbl2, stronger effect = lower value 0.985 | locus YOR270C, strain vph1, stronger effect = lower value 0.864 | locus YOR290C, strain snf2, stronger effect = lower value 0.996 | locus YPL051W, strain arl3, stronger effect = lower value 0.918 | locus YPL078C, strain atp4, stronger effect = lower value 0.971 | locus YPL106C, strain sse1, stronger effect = lower value 0.986 | locus YPL240C, strain hsp82, stronger effect = lower value 0.991 | [8] 1.09

O=C[C@H](O)[C@@H](O)[C@H](O)CO
inactive: [1] 1.04 | [2] 1.06 | [3] 1.06 | [4] 0.998 | [5] 1.07 | [6] 1.03 | [7] 1.09 | [8] 1.02

Clc1ccc2ocnc2c1
inactive: locus YAL013W, strain DEP1, stronger effect = lower value 1.01 | locus YBR229C, strain ROT2, stronger effect = lower value 1.01 | locus YDL101C, strain DUN1, stronger effect = lower value 1 | locus YDR150W, strain NUM1, stronger effect = lower value 0.95 | locus YEL061C, strain CIN8, stronger effect = lower value 1.01 | locus YGR078C, strain PAC10, stronger effect = lower value 1 | locus YGR229C, strain SMI1, stronger effect = lower value 1.01 | [1] 1.05 | locus YHR087W, strain rtc3, stronger effect = lower value 0.996 | locus YJR043C, strain POL32, stronger effect = lower value 0.931 | locus YJR075W, strain HOC1, stronger effect = lower value 0.999 | locus YKL190W, strain CNB1, stronger effect = lower value 1.02 | locus YLR039C, strain RIC1, stronger effect = lower value 1.02 | locus YLR058C, strain SHM2 (second series), stronger effect = lower value 1 | locus YLR085C, strain ARP6, stronger effect = lower value 0.997 | locus YLR262C, strain YPT6, stronger effect = lower value 1.08 | locus YML094W, strain GIM5, stronger effect = lower value 0.999 | locus YMR219W, strain ESC1, stronger effect = lower value 1.01 | locus YMR263W, strain SAP30, stronger effect = lower value 1.01 | locus YNL128W, strain TEP1, stronger effect = lower value 1.02 | locus YNL153C, strain GIM3, stronger effect = lower value 0.996 | locus YNL298W, strain CLA4 (second series), stronger effect = lower value 1.04 | locus YNL322C, strain KRE1, stronger effect = lower value 1.01 | locus YNR030W, strain Alg12, stronger effect = lower value 1 | locus YOL006C, strain TOP1, stronger effect = lower value 1.09 | locus YPL055C, strain LGE1, stronger effect = lower value 0.906 | locus YPL241C, strain CIN2, stronger effect = lower value 1.01 | locus YPR135W, strain CTF4, stronger effect = lower value 1.08
